Measured values from PubChem BioAssay.
For some of these results: Potency and affinity values are given separately. Active and inactive are the calls of the source. Unless noted, how the calls were made is not given here.

Tests used:
[1] = antimalarial activity against Dd2 strain (AID 2302;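 active means growth inhibition above 50% at the single 2 µM test dose, taken to imply half-maximal potency below 2 µM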;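 further: 0% = DMSO untreated growth and 100% = chloroquine plus artemisinin killed control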); settings: P. falciparum Dd2 in RBCs, LDH growth readout, 72 h; at 2 µM; stronger effect = higher value
[2] = human hepatoma cell viability loss – ATP luminescence, cytotoxicity control for P. falciparum antimalarial project, primary screen (AID 2303;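 active means inhibition above 50%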;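 further: 0% = DMSO wells and 100% = digitonin-killed cells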); settings: HepG2 viability, 24-48 h, at 10 µM, stronger effect = higher value
[3] = target: L-lactate dehydrogenase (Plasmodium falciparum (isolate CDC / Honduras)) (UniProt Q27743); experiment: PfLDH activity inhibition – cell lysate, 3D7 strain, counter-screen for P. falciparum growth inhibition project (AID 2304);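 further: 0% = vehicle and 100% = reference inhibitor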; settings: P. falciparum 3D7 crude extract, LDH APAD/NBT absorbance; at 2 µM; stronger effect = higher value
[4] = inhibition of 3D7 malaria parasite growth – strain 3D7 (AID 2306);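 further: 0% = DMSO wells and 100% = chloroquine plus artemisinin control wells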; settings: P. falciparum 3D7 erythrocytic growth, LDH absorbance, 72 h; at 2 µM; stronger effect = higher value
[5] = target: Calcium-dependent protein kinase 1 (Plasmodium falciparum (isolate 3D7)) (UniProt P62344); experiment: PfCDPK1 kinase inhibitors, biochemical, TCAMS library (AID 1159585; cut-off not given, nearly all actives have IC50 up to about 0.98 µM;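 further: inhibitors leave more ATP so luminescence rises with inhibition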); settings: recombinant PfCDPK1, Kinase-Glo ATP depletion luminescence
[6] = target: Plasmodium falciparum protein kinase 6 (PK6, PF3D7_1337100) (UniProt Q8IDW1); experiment: PfPK6 kinase inhibitors, biochemical, TCAMS library (AID 1159586); settings: recombinant PfPK6, Kinase-Glo ATP depletion luminescence
[7] = target: Protein kinase 7 (PK7), Plasmodium falciparum 3D7 (PF3D7_0213400) (UniProt Q7YTF7); experiment: inhibition of Plasmodium PK7 catalytic activity – biochemical, TCAMS antimalarial set, Kinase-Glo luminescence (AID 1159587); settings: recombinant PfPK7, Kinase-Glo ATP depletion luminescence
[8] = target: Calcium-dependent protein kinase 4 (Plasmodium falciparum (isolate 3D7)) (UniProt Q8IBS5); experiment: PfCDPK4 kinase inhibitors, biochemical, TCAMS library (AID 1159588; cut-off not given, nearly all actives have IC50 up to about 0.91 µM); settings: recombinant PfCDPK4, Kinase-Glo ATP depletion luminescence
Chain of Calcium-dependent protein kinase 4 (Plasmodium falciparum (isolate 3D7)) (Q8IBS5 whole entry, looked up): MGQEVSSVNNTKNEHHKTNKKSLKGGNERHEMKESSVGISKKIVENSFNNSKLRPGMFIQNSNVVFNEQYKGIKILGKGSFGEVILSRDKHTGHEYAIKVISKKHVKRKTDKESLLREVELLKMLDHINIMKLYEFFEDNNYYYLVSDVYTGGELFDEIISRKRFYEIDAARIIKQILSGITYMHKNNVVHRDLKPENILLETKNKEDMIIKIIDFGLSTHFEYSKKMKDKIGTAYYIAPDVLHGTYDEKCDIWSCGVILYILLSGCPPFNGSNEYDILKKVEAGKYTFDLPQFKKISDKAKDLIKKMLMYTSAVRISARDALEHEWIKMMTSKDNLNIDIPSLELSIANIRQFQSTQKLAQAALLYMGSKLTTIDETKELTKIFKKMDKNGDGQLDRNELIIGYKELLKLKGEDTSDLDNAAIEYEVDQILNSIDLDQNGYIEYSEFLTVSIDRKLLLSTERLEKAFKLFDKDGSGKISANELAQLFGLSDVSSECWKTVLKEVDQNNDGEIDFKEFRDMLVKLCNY

Chain of Plasmodium falciparum protein kinase 6 (PK6, PF3D7_1337100) (Q8IDW1 1-305): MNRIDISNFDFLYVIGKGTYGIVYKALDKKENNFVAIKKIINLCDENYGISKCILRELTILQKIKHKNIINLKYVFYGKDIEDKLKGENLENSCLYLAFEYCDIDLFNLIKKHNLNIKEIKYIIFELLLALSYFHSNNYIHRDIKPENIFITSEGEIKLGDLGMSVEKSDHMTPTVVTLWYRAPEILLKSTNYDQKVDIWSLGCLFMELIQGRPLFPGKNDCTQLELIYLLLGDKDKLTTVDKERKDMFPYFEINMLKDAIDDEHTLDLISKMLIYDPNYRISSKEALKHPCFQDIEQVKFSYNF
Chain of Calcium-dependent protein kinase 1 (Plasmodium falciparum (isolate 3D7)) (P62344 whole entry, looked up): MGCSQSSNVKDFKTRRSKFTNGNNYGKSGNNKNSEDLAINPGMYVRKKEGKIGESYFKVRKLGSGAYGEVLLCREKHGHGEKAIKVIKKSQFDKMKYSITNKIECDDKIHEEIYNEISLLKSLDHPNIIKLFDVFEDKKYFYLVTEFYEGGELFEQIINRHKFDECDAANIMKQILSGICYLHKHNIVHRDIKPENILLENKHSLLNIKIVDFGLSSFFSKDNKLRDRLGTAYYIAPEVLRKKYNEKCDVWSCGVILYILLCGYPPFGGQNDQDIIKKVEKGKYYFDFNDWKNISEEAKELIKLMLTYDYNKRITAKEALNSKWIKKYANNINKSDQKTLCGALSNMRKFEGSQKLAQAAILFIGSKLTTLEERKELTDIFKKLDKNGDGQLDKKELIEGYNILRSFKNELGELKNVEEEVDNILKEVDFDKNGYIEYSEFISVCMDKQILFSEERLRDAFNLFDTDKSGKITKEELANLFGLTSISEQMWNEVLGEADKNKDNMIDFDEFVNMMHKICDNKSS
Chain of Protein kinase 7 (PK7), Plasmodium falciparum 3D7 (PF3D7_0213400) (Q7YTF7 1-343): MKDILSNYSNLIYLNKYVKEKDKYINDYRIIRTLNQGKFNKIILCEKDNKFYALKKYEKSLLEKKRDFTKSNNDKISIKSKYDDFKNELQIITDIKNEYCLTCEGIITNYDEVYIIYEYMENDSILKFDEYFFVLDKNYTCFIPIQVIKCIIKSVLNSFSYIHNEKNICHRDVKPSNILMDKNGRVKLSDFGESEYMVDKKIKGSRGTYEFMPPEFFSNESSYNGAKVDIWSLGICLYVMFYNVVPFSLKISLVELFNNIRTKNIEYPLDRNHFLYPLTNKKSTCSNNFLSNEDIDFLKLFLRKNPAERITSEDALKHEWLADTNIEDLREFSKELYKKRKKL
Chain of L-lactate dehydrogenase (Plasmodium falciparum (isolate CDC / Honduras)) (Q27743 whole entry, looked up): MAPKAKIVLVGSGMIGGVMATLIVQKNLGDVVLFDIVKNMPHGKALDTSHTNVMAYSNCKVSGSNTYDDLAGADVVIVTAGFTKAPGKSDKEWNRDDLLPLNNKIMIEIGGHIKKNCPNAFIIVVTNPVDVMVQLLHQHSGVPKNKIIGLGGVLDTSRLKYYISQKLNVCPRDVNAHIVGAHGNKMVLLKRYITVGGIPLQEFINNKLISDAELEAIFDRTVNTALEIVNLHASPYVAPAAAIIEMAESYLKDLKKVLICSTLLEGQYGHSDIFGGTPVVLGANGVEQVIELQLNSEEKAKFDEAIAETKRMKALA

C=C(C)CSc1nc2c(c(=O)n1CCc1ccccc1)C1(CCCC1)Cc1ccccc1-2
active: growth inhibition [1] 80% | growth inhibition [4] 101%
inactive: inhibition [2] 14% | inhibition [3] -5% | outcome [5] | outcome [6] | outcome [7] | outcome [8]

COc1ccccc1C1CCN(C2CCC(NC(=O)/C=C/c3ccc4c(c3)OC(F)(F)O4)CC2)CC1 (stereo not given)
inactive: growth inhibition [1] 31% | inhibition [3] -2% | outcome [5] | outcome [6] | outcome [7] | outcome [8]
active: inhibition [2] 52% | growth inhibition [4] 98%

CCCC[C@H](NC(=O)O[C@H](COc1ccc(OCc2ccccc2)cc1)C(C)(C)C)C(=O)C(=O)Nc1ccn[nH]1
active: growth inhibition [1] 71% | growth inhibition [4] 88%
inactive: inhibition [2] 21% | inhibition [3] -1% | outcome [5] | outcome [6] | outcome [7] | outcome [8]

COc1ccc2nc(-c3ccccc3)cc(NN=Cc3ccc([N+](=O)[O-])o3)c2c1
active: growth inhibition [1] 99% | inhibition [2] 90% | growth inhibition [4] 100%
inactive: inhibition [3] -7% | outcome [5] | outcome [6] | outcome [7] | outcome [8]

Cc1cccc2[nH]c(-c3cc(-c4cccc(Cl)c4)cnc3N)nc12
active: growth inhibition [1] 99% | growth inhibition [4] 101%
inactive: inhibition [2] 32% | inhibition [3] 2% | outcome [5] | outcome [6] | outcome [7] | outcome [8]

CC1(C)N=C(N)N=C(N)N1OCCc1ccc(N)cc1
inactive: inhibition [3] -6% | outcome [5] | outcome [6] | outcome [7] | outcome [8]
active: growth inhibition [1] 95% | inhibition [2] 65% | growth inhibition [4] 93%

COc1ccc(S(=O)(=O)N(CCCN2CCN(C)CC2)Cc2csc(-c3ccc(CNCc4ccccc4)cc3)n2)cc1
active: growth inhibition [1] 86% | growth inhibition [4] 88%
inactive: inhibition [2] 10% | inhibition [3] 6% | outcome [5] | outcome [6] | outcome [7] | outcome [8]

CCCCCCn1c(Sc2ccc(C#N)c([N+](=O)[O-])c2)nnc1-c1ccc(OC)cc1
inactive: inhibition [2] 19% | inhibition [3] 2% | outcome [5] | outcome [6] | outcome [7] | outcome [8]
active: growth inhibition [1] 51% | growth inhibition [4] 95%

COc1cccc(C(=O)N2CCN(Cc3cccc(NC(=O)c4cccs4)c3)CC2)c1
active: growth inhibition [1] 95% | growth inhibition [4] 95%
inactive: inhibition [2] 6% | inhibition [3] -2% | outcome [5] | outcome [6] | outcome [7] | outcome [8]

COc1cccc(-c2cc3nc4c(c(NCCCn5ccnc5)n3n2)CCCC4)c1
active: growth inhibition [1] 66% | growth inhibition [4] 100%
inactive: inhibition [2] 10% | inhibition [3] -2% | outcome [5] | outcome [6] | outcome [7] | outcome [8]

Cn1cc(C(=O)Nc2cccc(-c3cccc(-c4nc5ccc(F)cc5[nH]4)c3)c2)n(C)c1=O
active: growth inhibition [1] 50% | growth inhibition [4] 98%
inactive: inhibition [2] 15% | inhibition [3] -1% | outcome [5] | outcome [6] | outcome [7] | outcome [8]

CC(C)(C)c1cc(C(=O)N2CCN(c3ncnc4ccsc34)CC2)n(Cc2ccccc2)n1
active: growth inhibition [1] 83% | growth inhibition [4] 95%
inactive: inhibition [2] 2% | inhibition [3] -8% | outcome [5] | outcome [6] | outcome [7] | outcome [8]

COc1ccc(-n2nc(C)c3c2NC(=O)CC3c2ccccc2OCc2ccc(F)cc2)cc1 (stereo not given)
active: growth inhibition [1] 65% | inhibition [2] 53% | growth inhibition [4] 93%
inactive: inhibition [3] 7% | outcome [5] | outcome [6] | outcome [7] | outcome [8]

CCc1ccc(-n2cc(C(=O)c3cc(Br)ccc3O)cc(C#N)c2=O)cc1
active: growth inhibition [4] 97%
inactive: growth inhibition [1] 30% | inhibition [2] 9% | inhibition [3] -2% | outcome [5] | outcome [6] | outcome [7] | outcome [8]

CCC(C)OC(=O)C1=C(C)NC2=C(C(=O)CC(c3ccc(OC)c(OC)c3)C2)C1c1ccc(C)o1 (stereo not given)
active: growth inhibition [1] 82% | growth inhibition [4] 93%
inactive: inhibition [2] 6% | inhibition [3] 2% | outcome [5] | outcome [6] | outcome [7] | outcome [8]

COc1ccccc1CNc1ccnc(NCCc2cccc(C(F)(F)F)c2)n1
inactive: inhibition [2] 39% | inhibition [3] -4% | outcome [5] | outcome [6] | outcome [7] | outcome [8]
active: growth inhibition [1] 68% | growth inhibition [4] 93%

Oc1cc2c(cc1CN1CCN(Cc3ccccc3F)CC1)CCC2
inactive: inhibition [2] 2% | inhibition [3] -3% | outcome [5] | outcome [6] | outcome [7] | outcome [8]
active: growth inhibition [1] 94% | growth inhibition [4] 98%

NC(=O)c1ccc(NC(=O)CN(Cc2ccc(Cl)cc2)S(=O)(=O)c2ccccc2)cc1
inactive: inhibition [2] 2% | inhibition [3] 6% | outcome [5] | outcome [6] | outcome [7] | outcome [8]
active: growth inhibition [1] 75% | growth inhibition [4] 90%

Cc1c(Cl)ccc2c(C(=O)Nc3ccncc3)cc(-c3cccnc3)nc12
active: growth inhibition [1] 83% | growth inhibition [4] 99%
inactive: inhibition [2] 16% | inhibition [3] -3% | outcome [5] | outcome [6] | outcome [7] | outcome [8]

O=C(Nc1ccc(Cn2nc(Cl)c(N3CCCNCC3)cc2=O)cc1)c1ccc(-c2ccccc2)cc1
inactive: growth inhibition [1] 35% | inhibition [3] 0% | outcome [5] | outcome [6] | outcome [7] | outcome [8]
active: inhibition [2] 93% | growth inhibition [4] 87%
